Source: PubChem BioAssay (NCATS)
Inconclusive results are not listed. A call without a number means that no potency is given here. A number with no mark means an inactive call. Activity calls are given as the source filed them. Calls come from the whole dose curve.
Potency is the fitted concentration of half-maximal effect.

Assay: Cytotoxicity counterscreen for inhibitors of SARS-CoV-2 cell entry (AID 1645845); note: nearly all actives have a fitted effect of over 50% in size
Conditions: cell viability (SARS-CoV-2 entry assay cells); series mostly up to 57.1 µM
Outline: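 48 h compound treatment (after 1 h preincubation), HEK293-ACE2 cells, 37 C/5% CO2; ATP luminescence endpoint; normalized to cell wells and media blanks.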
In the case of `CCOc1cc(NC(C)=O)ccc1C(=O)OC`, the Potency is reported as “inactive”.
For `COc1c(N2CCNC(C)C2)c(F)cc2c(=O)c(C(=O)O)cn(C3CC3)c12` (stereo not drawn), the Potency was “inactive”.
In the case of `C/C(=C1\CCOC(=O)S1)N(C=O)Cc1cnc(C)nc1N`, the Potency is reported as “inactive”.
For `Cc1ccc(C(=O)Nc2cccc(C(F)(F)F)c2)cc1-c1ccc2nc(NCCN3CCOCC3)ncc2c1`, the Potency was “inactive”.
In the case of `CCOc1cc(C(=O)Nc2ccc(Cl)c(-c3nc4ccccc4[nH]3)c2)cc(OCC)c1OCC`, the Potency is reported as “inactive”.
For `CC(C)(C)c1nnc(NS(=O)(=O)c2ccccc2)s1`, the Potency was “inactive”.
With `Clc1ccccc1CN1CCc2sccc2C1` the Potency was “inactive”.
With `CCCCC(CC)COC(=O)c1ccc(N(C)C)cc1` (stereo not drawn) the Potency was “inactive”.
With `N[C@H]1C(O)O[C@H](CO)[C@@H](O)[C@@H]1O` (stereo partly drawn) the Potency was “inactive”.
In the case of `Cc1c(C)c2c(c(C)c1OC(=O)c1cccnc1)CC[C@@](C)(CCC[C@H](C)CCC[C@H](C)CCCC(C)C)O2`, the Potency is reported as “inactive”.
For `COc1cccc(OC)c1-c1cc(C(=O)NC2(C(=O)O)C3CC4CC(C3)CC2C4)nn1-c1ccnc2cc(Cl)ccc12` (stereo not drawn), the Potency was “inactive”.
For `O=C(O)c1ccccn1`, the Potency was “inactive”.
For `Cc1cn(-c2cc(NC(=O)c3ccc(C)c(Nc4nccc(-c5cccnc5)n4)c3)cc(C(F)(F)F)c2)cn1`, the Potency was “inactive”.
In the case of `Cn1c(Nc2ccc(C(F)(F)F)cc2)nc2cc(Oc3ccnc(-c4ncc(C(F)(F)F)[nH]4)c3)ccc21`, the Potency is reported as “inactive”.
With `Cn1cncc1[C@@](N)(c1ccc(Cl)cc1)c1ccc2c(c1)c(-c1cccc(Cl)c1)cc(=O)n2C` the Potency was “inactive”.
Work on `COc1ccc2c3n(c(=NC(=O)c4cccnc4)nc2c1OC)CCN3` yielded an activity change, negative = cytotoxicity of 3.4% [at 5.25 µM].
With `O=C1CCCC2=C1C(c1[nH]ncc1Cl)N=C(Nc1nc3ccccc3o1)N2` (stereo not drawn) the Potency was “inactive”.
In the case of `CCCCCCCCCCCCCC(=O)OC(C)C`, the Potency is reported as “inactive”.
With `O=C(O)CCc1ccc(NCc2cccc(Oc3ccccc3)c2)cc1` the Potency was “inactive”.
In the case of `CCNC(=O)c1noc(-c2cc(C(C)C)c(O)cc2O)c1-c1ccc(CN2CCOCC2)cc1`, the Potency is reported as “inactive”.
With `O=C(O)CNC(=O)CNC(=O)CNC(=O)CSC(=O)c1ccccc1` the Potency was “inactive”.
With `CC(C)(C(=O)NCC(F)(F)C(F)(F)F)C(=O)N[C@@H]1C(=O)Nc2ccccc2-c2ccccc21` the Potency was “inactive”.
For `Cc1ccccc1-n1c(Cn2cnc3c(N)ncnc32)nc2cccc(C)c2c1=O`, the Potency was “inactive”.
For `CC(C)c1ccc2c(c1)c(SC(C)(C)C)c(CC(C)(C)C(=O)O)n2Cc1ccc(Cl)cc1`, the Potency was “inactive”.
With `C[C@@H]1CCN(C(=O)CC#N)C[C@@H]1N(C)c1ncnc2[nH]ccc12` the Potency was “inactive”.
With `CC(=O)NC(C)c1ccc(Oc2ccc(OC(C)C)cc2)cc1` (stereo not drawn) the Potency was “inactive”.
For `CC1=C(/C=C/C(C)=C/C=C/C(C)=C/C(=O)O)C(C)(C)CCC1`, the Potency was “inactive”.
For `CC(C)c1ccc(Cn2ccc3c4c(N)nc(NC5CC5)nc4ccc32)cc1`, the Potency was 2.51 µM (active).
With `O=C(O)[C@@H](c1ccc(OCc2ccc3ccccc3n2)cc1)C1CCCC1` the Potency was “inactive”.
In the case of `O=C(Nc1cccc(C2=NCCN2)c1)Nc1cccc(C2=NCCN2)c1`, the Potency is reported as “inactive”.
For `COc1cc2c(cc1OC)CN(CCc1ccc(NC(=O)c3cccc4c(=O)c5cccc(OC)c5[nH]c34)cc1)CC2`, the Potency was “inactive”.
In the case of `CN(C)c1ccc(C2Nc3ccc4ccccc4c3C3=C2C(=O)CC(C)(C)C3)cc1Br` (stereo not drawn), the Potency is reported as “inactive”.
With `COc1cc2ncnc(-n3nc(-c4ccccn4)nc3N)c2cc1OC` the Potency was “inactive”.
With `CC(C)[C@H](CO)Nc1nc(Nc2ccc(C(=O)O)c(Cl)c2)c2ncn(C(C)C)c2n1` the Potency was “inactive”.
In the case of `Cc1cnc(Nc2ccc(OCCN3CCCC3)cc2)nc1Nc1cccc(S(=O)(=O)NC(C)(C)C)c1`, the Potency is reported as 25.1 µM (active).
With `C#Cc1cccc(Nc2ncnc3cc(OC)c(OCCCCCCC(=O)NO)cc23)c1` the Potency was 10 µM (active).
With `COCC1(CO)C(=O)C2CCN1CC2` (stereo not drawn) the Potency was “inactive”.
In the case of `COc1ccccc1[C@H](c1cccc2ccccc12)[C@@](C)(C#N)C(=O)N1CCC(c2cccc(C(F)(F)F)c2)CC1`, the Potency is reported as “inactive”.
